According to PubChem BioAssay (EPA / NIEHS):
“And” between values parts separate entries of the source, which are not always exact repeats. Equal entries are not always repeated. Records with an inconclusive call do not appear. More than one record can exist for a structure, and the calls need not agree. The source made the active and inactive calls. The calls were made as follows, unless noted: active = hit-call score of the fitted dose curve at least 0.9, where 1 is the maximum; inactive = score below 0.9.

Experiments:
[1] = CCTE_Shafer_MEA_acute_spike_number: CCTE's Neural Acute Assay for Total Number of Spikes, Shafer Lab (AID 2284008);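 as to AC50: curve fitted for decrease in spike count so AC50 reflects inhibitors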
Outline: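 Rat cortical cultures, DIV 13/15, 37 C. 40 min baseline rec, cpd 0.03-40 uM, 40 min post-dose rec. Band-pass 300-5000 Hz, spike threshold 8x rms; % change in spike count per well, DMSO neg ctrl, loss-of-signal fit.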

[2] = CCTE_Shafer_MEA_acute_firing_rate_mean: CCTE's Neural Acute Assay for Mean Firing Rate, Shafer Lab (AID 2284009);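 also: analyzed for loss of signal so actives lower firing rate relative to DMSO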
Outline: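 Rat primary cortical neurons on 48-well MEA plates, dosed at 0.03-40 uM on DIV 13 or 15; 40 min spontaneous activity recorded at 37 C before and after compound. Spike rate per electrode averaged per well, expressed as percent change from baseline.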

[3] = CCTE_Harrill_HTTr_Viability_MCF7: CCTE's 6-hour Cell Viability Assessment for the High-Throughput Transcriptomics (HTTr) Platform, in MCF-7 cells cultured in DMEM + 10% fetal bovine serum, Harrill Lab (AID 2284010)
Outline: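 Membrane integrity was scored by high-content imaging of propidium iodide dye exclusion after a 6 h exposure across an eight-point dilution series. Data were fitted bidirectionally relative to DMSO as negative control and baseline.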

[4] = CCTE_Harrill_HTTr_Apoptosis_MCF7: CCTE's 6-hour Apoptosis Assessment for the High-Throughput Transcriptomics (HTTr) Platform, in MCF-7 cells cultured in DMEM + 10% fetal bovine serum, Harrill Lab (AID 2284011)
Outline: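 Read-out: CellEvent Caspase 3/7 Green signal by high content imaging, gain-of-signal indicating apoptosis. MCF-7 cells, DMEM + 10% FBS, eight-point dilution series, 6 h exposure. Curves fitted bidirectionally relative to DMSO negative control.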

[5] = CCTE_Harrill_HTTr_CellCount_MCF7: CCTE's Cell Proliferation Assessment for the High-Throughput Transcriptomics (HTTr) Platform, Harrill Lab (AID 2284012; active = hit-call score of the fitted dose curve at least 0.9, where 1 is the maximum;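 also: cells exposed to compound for six hours; intended direction is loss of nuclei count meaning fewer cells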)
Outline: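 MCF-7 cells were exposed for 6 h to an eight-point dilution series; Hoechst-labeled nuclei were counted by high content imaging. Curves were fitted bidirectionally against DMSO as negative control and baseline, with signal loss indicating reduced cell count.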

[6] = CCTE_Shafer_MEA_acute_burst_number: CCTE's Neural Acute Assay for Single-Electrode Bursts, Shafer Lab (AID 2284013)
Outline: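 Primary rat cortical neurons on 16-electrode MEA wells, treated on DIV 13 or 15 with compound at 0.03-40 uM. Single-electrode burst count from 40-min recordings at 37 C before and after exposure; percent change from baseline per well, DMSO negative control.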

[7] = CCTE_Shafer_MEA_acute_burst_duration_mean: CCTE's Neural Acute Assay for Mean Burst Duration, Shafer Lab (AID 2284014);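 also: hits are decreases in mean burst duration relative to DMSO controls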
Outline: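 Rat primary cortical neurons on 48-well MEA, treated at DIV 13 or 15 with 0.03-40 uM in at least 3 wells. Value is percent change in mean burst duration, comparing 40 min recordings at 37 C before and during exposure.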

[8] = CCTE_Shafer_MEA_acute_per_burst_spike_number_mean: CCTE's Neural Acute Assay for Average Number of Spikes Per Burst, Shafer Lab (AID 2284015);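 also: hits are decreases in mean spikes per burst versus baseline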
Outline: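 We recorded spontaneous network firing of rat cortical neurons for 40 min before and 40 min during exposure to compound at 0.03-40 uM, at 37 C. Spikes were detected adaptively at 8x rms noise, and the change in average spikes per burst was fitted against DMSO.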

[9] = CCTE_Shafer_MEA_acute_interburst_interval_mean: CCTE's Neural Acute Assay for Mean Interburst Interval, Shafer Lab (AID 2284016);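 also: percent change of mean interburst interval versus each well's own pre-dose baseline; curves fitted for decrease in interburst interval relative to DMSO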
Outline: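 MEA recording of spontaneous network bursting in primary rat cortical cultures; mean interburst interval was compared before and after a 40-min compound exposure (0.03-40 uM) and expressed as percent change, relative to DMSO.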

[10] = CCTE_Shafer_MEA_acute_burst_percentage_mean: CCTE's Neural Acute Assay for Percentage of Spikes in a Burst, Shafer Lab (AID 2284017);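 as to AC50: curve fitted for loss of signal so potency reflects decreased burst percentage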
Outline: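 Compounds were tested at 0.03-40 uM on primary rat cortical neuron networks grown over microelectrodes, with at least three wells per compound. Spontaneous firing was recorded for 40 min before and 40 min after dosing, and the change in burst percentage was computed per well.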

[11] = CCTE_Shafer_MEA_acute_per_network_burst_spike_number_mean: CCTE's Neural Acute Assay for Average Number of Spikes in a Network Burst, Shafer Lab (AID 2284019);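 as to AC50: curve fitted for loss of signal so actives reduce spikes per network burst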
Outline: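 Rat primary cortical neurons on 48-well MEA at DIV 13 or 15, 37 C; compounds 0.03-40 uM, at least three wells each. 40-min baseline then 40-min exposure recording; percent change in mean spikes per network burst.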

[12] = CCTE_Shafer_MEA_acute_per_network_burst_spike_number_std: CCTE's Neural Acute Assay for Standard Deviation of Number of Spikes in a Network Burst, Shafer Lab (AID 2284020);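 also: fitted for decrease in spike-number SD versus DMSO so actives lower it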
Outline: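 Rat primary cortical neurons on 48-well MEA (16 electrodes/well), treated DIV 13 or 15 at 0.03-40 uM, ≥3 wells per compound. 40 min recordings at 37 C before and after dosing; value is percent change in network-burst spike-number SD, negative direction vs DMSO.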

[13] = CCTE_Shafer_MEA_acute_per_network_burst_electrodes_number_mean: CCTE's Neural Acute Assay for Mean Number of Electrodes in a Network Burst, Shafer Lab (AID 2284021);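 also: curves fitted for decreases only so hits reduce electrodes per burst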
Outline: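 Readout: % change in mean electrodes active per network burst, post- vs pre-treatment, each well. Spikes detected at 8x rms noise after 300-5000 Hz band-pass; rat cortical cultures, DIV 13/15, compounds 0.03-40 uM, DMSO baseline.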

[14] = CCTE_Shafer_MEA_acute_network_burst_percentage: CCTE's Neural Acute Assay for Percentage of Network Bursts, Shafer Lab (AID 2284022);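 also: curves fitted for loss so actives lower network burst percentage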
Outline: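 Rat cortical cultures, DIV 13/15; 20 min equilibration, 40 min baseline, compound 0.03-40 uM, 40 min recording, 37 C. Spikes: 300-5000 Hz band-pass, threshold 8x rms noise. Readout: % change in network-burst spike fraction; loss direction vs DMSO.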

[15] = CCTE_Shafer_MEA_acute_cross_correlation_area: CCTE's Neural Acute Assay for Area of Cross Correlation, Shafer Lab (AID 2284024);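 also: area under pooled inter-electrode spike cross-correlation near zero lag as percent change from own baseline; curves fitted for loss of cross-correlation area so actives lower synchrony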
Outline: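 Rat cortical cultures, DIV 13/15, MEA; spikes detected at 8x rms noise (300-5000 Hz band-pass). Compound 0.03-40 uM, ≥3 wells each. Readout: % change in pooled inter-electrode cross-correlation area vs own baseline; DMSO negative control.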

[16] = CCTE_Shafer_MEA_acute_cross_correlation_HWHM: CCTE's Neural Acute Assay for Cross Correlation at Half Width at Half Maximum, Shafer Lab (AID 2284026);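 also: percent change per well from pre-dose baseline in spike cross-correlogram half width; hits are a decrease in cross-correlogram half width relative to DMSO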
Outline: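 Read-out: half width at half maximum of action-potential cross-correlogram, percent change versus pre-treatment baseline, fitted in loss direction against DMSO. Rat cortical cultures, DIV 13 or 15, dosed 0.03-40 uM, 40-min recordings at 37 C.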

[17] = CCTE_Shafer_MEA_acute_synchrony_index: CCTE's Neural Acute Assay for Synchrony, Shafer Lab (AID 2284027);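 also: network synchrony index of spontaneous spiking in primary rat cortical neurons on MEAs; fitted for loss of signal so actives lower synchrony relative to DMSO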
Outline: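 Primary rat cortical neurons on 16-electrode MEA wells were recorded 40 min at baseline (DIV 13 or 15) and 40 min after compound (0.03-40 uM) at 37 C. Synchrony index (0-1) expressed as percent change from baseline, versus DMSO.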

Measured: AC50

CC1COC(Cn2cncn2)(c2ccc(Oc3ccc(Cl)cc3)cc2Cl)O1 (stereo not drawn)
active: [1] 3.53 µM | [2] 3.53 µM | [6] 5.26 µM | [10] 4.77 µM | [12] 3.5 µM | [16] 4.15 µM | [17] 11.5 µM
inactive: all other assays above

CCOP(=S)(OCC)SCn1c(=O)oc2cc(Cl)ccc21
active: [7] 20 µM | [9] 30.2 µM | [10] 32.3 µM | [13] 20 µM | [14] 29 µM | [17] 29.3 µM
inactive: all other assays above

Cc1c(F)c(F)c(COC(=O)C2C(/C=C(\Cl)C(F)(F)F)C2(C)C)c(F)c1F (stereo not drawn)
inactive: [3] | [4] | [5] | [7] | [9]
active: [1] 0.567 µM | [2] 0.581 µM | [6] 0.226 µM | [8] 1.76 µM | [10] 0.24 µM | [11] 0.0326 µM | [12] 0.0979 µM | [13] 0.145 µM | [14] 0.567 µM | [15] 0.0953 µM | [16] 28.1 µM | [17] 0.433 µM

CC(Oc1ccc(Cl)cc1Cl)C(=O)O (stereo not drawn)
not listed: [5]
inactive: all other assays above

C=CCC1=C(C)C(OC(=O)C2C(C=C(C)C)C2(C)C)CC1=O (stereo not drawn)
inactive: [1] | [2] | [3] | [4] | [6] | [7] | [8] | [9] | [11] | [12] | [13] | [15] | [16]
active: [8] 2.93 µM | [9] 3.88 µM | [10] 6.49 µM and 2.93 µM | [12] 0.727 µM | [14] 7.43 µM and 1.34 µM | [16] 2.38 µM | [17] 5.52 µM and 2.93 µM

CCCC1COC(Cn2cncn2)(c2ccc(Cl)cc2Cl)O1 (stereo not drawn)
active: [8] 20 µM | [10] 14.6 µM | [11] 9.03 µM | [12] 12.6 µM | [13] 15.2 µM | [14] 20 µM | [16] 25.8 µM | [17] 17.5 µM
inactive: [1] | [2] | [3] | [4] | [6] | [7] | [9] | [15]
